Test results as given in PubChem BioAssay AID1159580 (chemical genetic matrix, 2015).
The whole screen tested about 5,500 compounds, of which about 2,000 (36%) were called active. Not shown: some 18% with an inconclusive outcome. Cut-off read from the data, not from the text of the source: active = normalized growth mostly below about 0.91 (no sharp cut-off); inconclusive = no clear call, values can overlap the other calls; inactive = mostly above about 0.92. The list shows a part of the results.

Test: chemical genetic growth profiling, strain panel (AID 1159580);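 note: tested at 20 µM; growth read once vehicle control cultures reached saturation at 30 °C; 1 = growth at the plate median or of vehicle wells; lower values mean less growth of the strain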
Conditions: S. cerevisiae deletion strains, growth OD

Measured: normalized growth

C#CCn1c(=O)c2c(ncn2C)n(C)c1=O
inactive: locus YAL013W, strain DEP1, stronger effect = lower value 0.982 | locus YAL040C, strain CLN3, stronger effect = lower value 1.01 | locus YCL061C, strain MRC1 (second series), stronger effect = lower value 1.01 | locus YDR150W, strain NUM1, stronger effect = lower value 0.999 | locus YDR363W, strain ESC2, stronger effect = lower value 0.989 | locus YER002W, strain NOP16, stronger effect = lower value 0.997 | locus YGR078C, strain PAC10, stronger effect = lower value 1.01 | locus YGR229C, strain SMI1, stronger effect = lower value 1.03 | locus YJR075W, strain HOC1, stronger effect = lower value 0.994 | locus YMR263W, strain SAP30, stronger effect = lower value 0.995 | locus YMR307W, strain GAS1, stronger effect = lower value 1.01 | locus YNL175C, strain NOP13, stronger effect = lower value 0.998 | locus YNL197C, strain WHI3, stronger effect = lower value 0.977 | locus YNL224C, strain SQS1, stronger effect = lower value 1.01 | locus YNL322C, strain KRE1, stronger effect = lower value 0.987 | locus YOR083W, strain WHI5 (second series), stronger effect = lower value 0.965 | locus YPL241C, strain CIN2, stronger effect = lower value 1
